PubChem BioAssay (NCI)
Compounds without any hit were thinned out: in the full panel of roughly 83,000, 20% have a hit.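 Activity criterion: percent growth below 10, measured after cells in 96-well plates were exposed to a single compound concentration for 48 hours.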 Values without a mark were called inactive. Active and inactive are the calls of the source.

Assays:
Assay in all cases: NCI-60 one-dose screen, 48 h (100 = growth as untreated, 0 = no growth, -100 = all killed)
Conditions in all cases: 10 µM unless noted
[1] = system: DU-145 prostate
[2] = system: K-562 leukemia
[3] = system: MALME-3M melanoma
[4] = system: MDA-MB-231 breast
[5] = system: RXF 393 renal
[6] = system: SF-268 CNS
[7] = system: SF-295 CNS
[8] = system: SF-539 CNS
[9] = system: UACC-257 melanoma
[10] = system: M14 melanoma

SMILES | growth [1] | growth [2] | growth [3] | growth [4] | growth [5] | growth [6] | growth [7] | growth [8] | growth [9] | growth [10]
O=C(Nc1ncc(Cc2ccccc2)s1)c1ccc2c(c1)OCCCO2 | 27.5% | 9.28% (active) | 51% | 44% | -10% (active) | 60.4% | 15.2% | -9.3% (active) | 41.4% | 3.29% (active)
CC1(C)OB(O)c2cc(-c3nc4ccc5[nH]ncc5c4c4c3CCCC4)ccc21 | 54.8% | 44.5% | 60.5% | 47.9% | 35.3% | 57.4% | 63.1% | 73.6% | 77.5% | 52%
CC(C)(C)n1cc(-c2ccnc(NCCCNS(=O)(=O)c3ccc(C(F)(F)F)cc3)c2)c(-c2cccc(F)c2)n1 | 92.6% | 30.9% | 105% | 93.8% | 92.2% | 87.2% | 94.7% | 74.1% | 94.4% | 81.2%
Cc1ccc(-c2nc(-c3cn(C)c4ncccc34)cs2)cc1 | -56.4% [100 µM] (active) | 10.3% [100 µM] | -40% [100 µM] (active) | -14.6% [100 µM] (active) | -37.8% [100 µM] (active) | 2.72% [100 µM] (active) | -42.2% [100 µM] (active) | -79% [100 µM] (active) | -7.24% [100 µM] (active) | -63.7% [100 µM] (active)
CC1(C)N=C(N)N=C(N)N1c1cccc(CCc2ccccc2)c1 | 37.3% | 23.1% | 79.1% | 68.9% | 78.5% | 32.4% | 41.9% | 23% | 39.3% | 55.4%
COc1ccc2c(c1)CCc1[nH]nc(-c3cc(OC)c(OC)c(OC)c3)c1-2 | 7.06% (active) | 7.23% (active) | 69.8% | 19.2% | 22.6% | 17.8% | 1.46% (active) | 0.378% (active) | 38.2% | 4.46% (active)
Cc1ccc(-c2nc3nc(-c4ccccc4)nc(N4CCCN(S(C)(=O)=O)CC4)c3o2)cc1 | 57.1% | 84.5% | 55.5% | 73.5% | 19.4% | 76% | 87.4% | 30.7% | 75.4% | 70.9%
Fc1cc(Nc2ccc3c(OCCCN4CCOCC4)cccc3n2)ccc1Cl | 48.1% | -34.8% (active) | 21.4% | -18.9% (active) | 1.26% (active) | 48.5% | -46.2% (active) | 15.7% | 75.9% | -31.1% (active)
COc1cccc(CNc2c3ccccc3nc3ccccc23)c1 | 53.3% | 6.57% (active) | 44% | 49.9% | 13.8% | 71.2% | 36% | 19.4% | 55% | 35.2%
CO[C@H]1CC(=O)n2c3ccccc3c3c4c(c5c6ccccc6n1c5c32)C(=O)NC4=O | 42.3% | 76.3% | 50.2% | 71.4% | 62.4% | 68.9% | 11.3% | 57% | 73.5% | 62.2%
CN(C)c1ccc(-c2nc(-c3ccccc3)c(-c3ccccc3)[nH]2)cc1 | 102% | 65.7% | 107% | 95.3% | 104% | 112% | 88.6% | 102% | 110% | 82.7%
C=C1C(=O)O[C@H]2[C@H]1CC/C(COC(=O)/C=C\C(=O)NCc1ccc(Cn3c(=O)sn(CCCCC)c3=O)cc1)=C\CC[C@@]1(C)O[C@@H]21 | 49.2% | 12.6% | 52.4% | 71.4% | 74.9% | 92.5% | 101% | 78.7% | 75.8% | 43.9%
COC(=O)c1cc(Br)ccc1O | 110% | 111% | 102% | 118% | 101% | 105% | 102% | 107% | 109% | 105%
